Test results as given in PubChem BioAssay (NCI).
The panel holds about 83,000 compounds, 20% with a hit somewhere; the sample as a whole holds those more often.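 Note: values are percent growth. 100 is the growth of untreated cells, values between 100 and 0 indicate rising inhibition; between -100 and 0 indicates cell death.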 Calls of active or inactive are those of the source. Rule for the calls: active = growth percent below 10; inactive = the rest.

What was measured:
Test in all cases: NCI-60 one-dose screen, 48 h (100 = growth as untreated, 0 = no growth, -100 = all killed)
Conditions in all cases: 10 µM unless noted
[1] = test system: DU-145 prostate
[2] = test system: K-562 leukemia
[3] = test system: MALME-3M melanoma
[4] = test system: MDA-MB-231 breast
[5] = test system: RXF 393 renal
[6] = test system: SF-268 CNS
[7] = test system: SF-295 CNS
[8] = test system: SF-539 CNS
[9] = test system: UACC-257 melanoma
[10] = test system: M14 melanoma
[11] = test system: HCT-15 colon
[12] = test system: HT29 colon
[13] = test system: SNB-75 CNS
[14] = test system: SNB-19 CNS
[15] = test system: U251 CNS
[16] = test system: PC-3 prostate
[17] = test system: SK-MEL-5 melanoma
[18] = test system: UACC-62 melanoma
[19] = test system: LOX IMVI melanoma
[20] = test system: SK-MEL-28 melanoma

Measured: growth

Cn1cc(-c2csc(-c3c[nH]c4ccc(F)cc34)n2)c2ccnc(Cl)c21
active: [11] 5.69%
inactive: [1] 51.2% | [2] 53.3% | [3] 121% | [4] 60.9% | [5] 67.8% | [6] 92% | [7] 85% | [8] 68.9% | [9] 39.3% | [10] 57.4% | [12] 29.8% | [13] 77.5% | [14] 91.4% | [15] 49.6% | [16] 62.1% | [17] 63.2% | [18] 70.6% | [19] 67.5% | [20] 93.5%

COc1cccc(/C=N/NC(=O)c2ccccc2N2CCCC2)c1O
inactive: [1] 68% | [2] 13.6% | [3] 75.7% | [4] 47.8% | [5] 63.8% | [6] 38.8% | [7] 86.2% | [8] 61.8% | [10] 48.5% | [11] 19.4% | [12] 69.3% | [13] 67.4% | [14] 65.8% | [15] 46.7% | [16] 72% | [17] 58.4% | [18] 42.5% | [19] 25.4% | [20] 72.1%
active: [9] -29.8%

CCCCNC(=O)c1cc([N+](=O)[O-])cc(C2CCCCC2)c1O
inactive: [1] 57.6% | [2] 28.2% | [4] 31.4% | [5] 42% | [6] 43.9% | [7] 15.9% | [8] 47.9% | [9] 24.6% | [10] 44.4% | [11] 42.7% | [12] 69.7% | [13] 58.6% | [14] 40.3% | [15] 24.1% | [16] 27.1% | [18] 20.3% | [19] 36.2% | [20] 34.3%
active: [3] 1.91% | [17] -12.6%

COCCn1cc(-c2csc(-c3c[nH]c4ccc(Br)cc34)n2)c2cccnc21
active: [2] 0.0972% | [4] 4.45% | [19] -10.7%
inactive: [1] 46.7% | [3] 53.1% | [5] 58.9% | [6] 44.3% | [7] 17.7% | [8] 45.5% | [9] 28.9% | [10] 14.3% | [11] 13.1% | [12] 18.2% | [13] 39.7% | [14] 55.6% | [15] 36.5% | [16] 16% | [17] 19.9% | [18] 44.7% | [20] 52.3%

Nc1c(C(=O)Nc2cccc(Cl)c2)sc2nc3c(cc12)CCCC3
inactive: [1] 104% | [2] 48.3% | [3] 102% | [4] 93.3% | [5] 103% | [6] 102% | [7] 91.6% | [8] 86.9% | [9] 79.1% | [10] 78.6% | [11] 78.8% | [12] 68.2% | [13] 101% | [14] 92.2% | [15] 89.3% | [16] 80.2% | [17] 88.2% | [18] 70.2% | [19] 93% | [20] 91.1%

Cn1ccc(=O)nc1
active: [1] 8.53%
inactive: [2] 91.9% | [3] 111% | [4] 91.9% | [5] 92.6% | [6] 86.1% | [7] 82.9% | [8] 99.9% | [9] 88.3% | [10] 102% | [11] 24.1% | [12] 20.6% | [13] 104% | [14] 84.6% | [15] 77.8% | [16] 69.6% | [17] 99.3% | [18] 74.8% | [19] 76.8% | [20] 109%

COc1cccc(CNc2c3ccccc3nc3ccccc23)c1
active: [2] 6.57%
inactive: [1] 53.3% | [3] 44% | [4] 49.9% | [5] 13.8% | [6] 71.2% | [7] 36% | [8] 19.4% | [9] 55% | [10] 35.2% | [11] 24.4% | [12] 18.7% | [13] 56.9% | [14] 36% | [15] 38.7% | [16] 38.9% | [17] 57.6% | [18] 63.5% | [19] 19.8% | [20] 81.2%

C#Cc1cccc(Nc2nc(C)nc3cc(NC(=O)CCl)ccc23)c1
active: [1] -95.8% | [2] 0.173% | [3] -77.6% | [4] -73.1% | [5] -87.2% | [6] -67.2% | [7] -79.7% | [8] -92.8% | [9] -60.9% | [10] -27.5% | [11] -63.7% | [12] -84% | [13] -94.7% | [14] -32.9% | [15] -93.9% | [16] -81.2% | [17] -94% | [18] -46.5% | [19] -81.7% | [20] -81.9%

COc1cc2c(cc1OCCCCN1CCN(C(=S)SCCC(C#N)(c3ccccc3)c3ccccc3)CC1)N=C[C@@H]1CCCN1C2=O
active: [1] -96.7% | [2] -34.3% | [3] -79.4% | [4] -23.7% | [5] -83.7% | [6] -69.9% | [7] -8.56% | [8] -91.3% | [9] -11.1% | [10] -29.5% | [11] -55.5% | [12] -65.6% | [13] -82.3% | [14] -14.5% | [15] -81.9% | [16] -16.1% | [17] -98.3% | [18] -22.7% | [19] -83.2% | [20] -70.2%

O=C1c2cccc3cccc(c23)C(=O)N1C/C=C/c1ccc2c3c(cccc13)C(=O)N(CCO)C2=O
inactive: [1] 70.4% | [2] 79.9% | [3] 75.5% | [4] 62.1% | [5] 27.9% | [6] 87.7% | [7] 76.5% | [8] 72.7% | [9] 79.8% | [10] 87.8% | [11] 75.3% | [12] 87% | [13] 58.6% | [14] 88% | [15] 71.1% | [16] 51.2% | [17] 89.9% | [18] 91.4% | [19] 87.3% | [20] 84.9%

c1ccc(CCNc2c3ccccc3nc3ccccc23)cc1
inactive: [1] 37.9% | [2] 25% | [3] 57.1% | [4] 43.3% | [5] 35.3% | [6] 66.5% | [7] 34.9% | [8] 28.1% | [9] 55.2% | [10] 42.7% | [11] 23.3% | [12] 22.1% | [13] 67.6% | [14] 39.5% | [15] 41.1% | [16] 35.7% | [17] 64.7% | [18] 53.2% | [19] 17.6% | [20] 67.7%

COc1cc(NC(=O)c2cncnc2Nc2ccc3c(ccn3Cc3ccccn3)c2)cc(OC)c1
inactive: [1] 65.4% | [2] 17.1% | [3] 44.7% | [4] 50.6% | [5] 42% | [6] 63.1% | [7] 35% | [8] 48.2% | [9] 68% | [10] 36.5% | [11] 30.7% | [12] 11.7% | [14] 58.3% | [15] 45.9% | [16] 38.2% | [17] 35.4% | [18] 58.1% | [19] 39.9% | [20] 63.8%
active: [13] -3.17%

COC(=O)c1nc(-c2ccccc2)oc1S(=O)(=O)NCC(c1ccc(Cl)cc1)N1CCOCC1 (stereo not given)
inactive: [1] 78.2% | [2] 13.4% | [3] 76.9% | [4] 75.8% | [5] 83.6% | [6] 77% | [7] 101% | [8] 92.3% | [9] 87.3% | [10] 35% | [11] 44.2% | [12] 40% | [13] 94.3% | [14] 89.4% | [15] 72.8% | [16] 50% | [17] 86.4% | [18] 80.9% | [19] 48.7% | [20] 94.3%

O=C(Nc1ncccc1OCc1ccccc1)NC1CCCCCC1
inactive: [1] 92% | [2] 70.6% | [3] 90.2% | [4] 90.1% | [5] 106% | [6] 92.3% | [7] 85.4% | [8] 98.2% | [9] 105% | [10] 95.3% | [11] 80.7% | [12] 74.6% | [13] 97.7% | [14] 97.9% | [15] 96.2% | [16] 48.1% | [17] 69.1% | [18] 71.6% | [19] 90.6% | [20] 93.6%

COc1cc(Cl)c(C)cc1NC(=O)c1cc2ccccc2cc1O
active: [3] -8.31% | [4] -23.8% | [7] -15.1% | [9] -1.4% | [11] 9.39% | [15] 6.67% | [16] 2.12% | [17] -35.1% | [19] 2.44%
inactive: [1] 26.4% | [2] 14.5% | [5] 11.7% | [6] 24% | [8] 22.1% | [10] 24.1% | [12] 37.8% | [13] 21.4% | [14] 23.1% | [18] 14.2% | [20] 36.5%

O=C1Nc2ccccc2C1(c1c[nH]c2ccccc12)c1c[nH]c2ccccc12
inactive: [1] 29.6% | [2] 42.9% | [3] 81.8% | [4] 49% | [6] 53.2% | [7] 86.3% | [8] 47.1% | [9] 94.6% | [10] 66% | [11] 32.2% | [12] 53.3% | [14] 81.5% | [15] 73.7% | [17] 89.4% | [18] 70.3% | [20] 108%
active: [5] -53% | [13] -12.9% | [16] -9.62% | [19] 8.4%
